Screening results deposited in PubChem BioAssay by National Center for Advancing Translational Sciences (NCATS).
ATXN2 expr inh = inhibitors of ATXN2 expression; HEK-293 ATXN2-luciferase reporter, luminescence, 24 h; Potency, µM (top dose mostly 57 µM), for inactives: top-dose activity change, negative = inhibition, actives largely listed as inhibitors; actives 0.72% (n = 360,000); further: on the % scale 0 is the no-effect control and ±100 the full control effect; nearly all actives have a fitted effect of over 55% in size
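ATXN2-luciferase reporter cells (luciferase flanked by upstream and downstream ATXN2 gene portions) were treated 24 h at 37 °C with compounds at up to 57 uM. SteadyGlo luminescence gave expression; GF-AFC fluorescence gave viability.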
RORg inh = ROR gamma (mouse) transcription inhibition | P51450 | Drosophila S2 Gal4-RORgamma UAS-luciferase reporter, 20 h | Potency, µM (top dose mostly 53.6 µM), for inactives: at the top dose activity change, negative = inhibition, most hits filed as inhibitors | actives 5.4% (n = 310,000) | AID 2551; further: on the % scale 0 is the no-effect control and ±100 the full control effect; nearly all actives have a fitted effect of over 60% in size
Target sequence (P51450 whole entry, looked up, the tested form may be a part): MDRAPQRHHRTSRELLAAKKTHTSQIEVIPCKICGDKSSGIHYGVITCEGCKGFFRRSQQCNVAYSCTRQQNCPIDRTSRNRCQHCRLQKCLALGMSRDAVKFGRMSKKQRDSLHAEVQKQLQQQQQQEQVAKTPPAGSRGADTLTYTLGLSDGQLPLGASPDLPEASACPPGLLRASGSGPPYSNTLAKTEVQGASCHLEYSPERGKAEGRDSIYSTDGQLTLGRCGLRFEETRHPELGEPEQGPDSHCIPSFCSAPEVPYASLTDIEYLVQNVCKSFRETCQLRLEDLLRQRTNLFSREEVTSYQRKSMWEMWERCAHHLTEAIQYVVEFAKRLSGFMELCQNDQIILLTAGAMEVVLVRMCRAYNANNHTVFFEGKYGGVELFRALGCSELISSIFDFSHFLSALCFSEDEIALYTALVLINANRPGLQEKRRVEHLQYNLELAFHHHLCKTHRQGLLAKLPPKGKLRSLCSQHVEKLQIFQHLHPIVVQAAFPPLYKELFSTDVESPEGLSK
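Luciferase reporter read in Schneider cells carrying Gal4-RORγ (mouse) and UAS-Photinus luciferase; cells given compound 1 h before 700 uM copper sulfate induction, then incubated 20 h at ambient temperature.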
ATXN viability = viability counter-screen for ATXN expression inhibitors; S2 cells (HEK-293 line with an ATXN2-luciferase reporter) viability, CellTiter-Fluor protease fluorescence, 24 h; Potency, µM (doses to about 56.7 µM), hits mostly cytotoxic; actives 0.49% (n = 400,000); AID 651635; further: nearly all actives have a fitted effect of over 40% in size
HepG2 viability = kills HepG2 cells in TGF-b inhibitor counter-screen | HepG2 CAGA-GFP viability, ATP luminescence, 18 h | Potency, µM (top dose mostly 46.1 µM), for the others: at the top dose activity change, negative = cytotoxicity, most hits filed as cytotoxic | actives 0.76% (n = 410,000)
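HepG2 CAGA-GFP cells (1000/well, DMEM with 1% FBS) received compound, then TGF-beta at 500 pg/mL final, and were incubated 18 hours at 37 degrees C. Viability was read by CellTiter-Glo luminescence. Media-only wells were set as complete cell-killing and DMSO as no toxicity.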
Gal4-VP16 FLuc = inhibits Gal4-VP16 luciferase reporter, ROR gamma counter-screen; Drosophila S2 Gal4-VP16 UAS-luciferase, luminescence, 20 h; actives 3.5% (n = 310,000); AID 2546; Potency, µM (doses to about 53.6 µM), without a hit: at the top dose activity, negative = inhibition, most hits filed as inhibitors;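 further: Gal4-VP16 expression switched on by copper sulfate through the metallothionein promoter; on the % scale 0 is the no-effect control and ±100 the full control effect; nearly all actives have a fitted effect of over 50% in size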
TGFb SMAD3 inh = blocks TGF-b signaling; HepG2 CAGA-GFP TGF-b/SMAD3 reporter, GFP fluorescence, 18 h; TGF-beta stimulated, 500 pg/mL final; Potency, µM (top dose mostly 46.1 µM), without a hit: at the highest dose activity, negative = inhibition, hits mostly inhibitors; actives 1.2% (n = 410,000); further: on the % scale 0 is the no-effect control and ±100 the full control effect; nearly all actives have a fitted effect of over 65% in size
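Smad-responsive CAGA-GFP expression was quantified in HEPG2 cells exposed to compounds and 500 pg/mL final TGF-beta for 18 h at 37 degrees C; unstimulated wells defined full inhibition.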
Numbers without * were called inactive; i = inactive; ? = inconclusive; / = no result given; ! = not confirmed by another sample. Shown are actives, neighbours in structure and some others; about 6.1% of the full set was active somewhere. The call rests on the fitted dose curve; in most records, active means well fitted curve in the direction sought with a large enough effect; inconclusive means small, poorly fitted or top-dose-only effect, or another doubt; inactive means no such curve, though single readings can be large; an effect the other way counts as inactive or inconclusive. Potency means the concentration at half of the fitted maximal effect.

SMILES	ATXN2 expr inh	RORg inh	ATXN viability	HepG2 viability	Gal4-VP16 FLuc	TGFb SMAD3 inh
CCOC(=O)c1nnn(CC(=O)NC(=O)Nc2cccc(CC)c2)c1C(=O)OCC	2%	20%	i	11µM*!	-26%	?
C/C(=N\NC(=O)c1ccoc1C)c1cccc2ccccc12	46%	13µM*	i	6%	-8%	-1%
Cc1ccccc1-c1nnc(-c2ccccc2C)o1	128%	?	i	-13%	24%	19%
Cc1ccc(S(=O)(=O)c2cn(Cc3ccccc3)c3cc(N4CCCC4)c(F)cc3c2=O)cc1	/	/	/	12%	/	10%
CCc1ccc(N2C(=O)C(Cl)=C(N3CCCCCC3)C2=O)cc1	-16%	?	i	-2%	24%	-1%
Cn1c(=O)c2c(nc(NCc3ccccc3)n2Cc2ccccc2)n(C)c1=O	?	/	?	-19%	/	-56%
O=C(CSc1cccc2cccc(Cl)c12)NC1=NCCS1	-13%	10µM*	i	-11%	11µM*	-9%
Cc1ccc(CNC(=O)C2CCN(S(=O)(=O)c3c(C)noc3/C=C/c3ccccc3F)CC2)o1	/	/	/	-12%	/	-11%
O=C(NC(=S)N1CCN(c2nc(-c3ccccc3)cs2)CC1)c1cncc(Br)c1	?	0.22µM*	?	-47%	0.22µM*	?
CC(=O)N1CCc2c(sc3c2c(=O)n(CCc2ccccc2)c(=O)n3Cc2ccc(F)cc2)C1	?	/	?	-63%	/	11µM*
CCOc1ccc(NC(=O)CC2C(=O)N(c3ccccc3)C(=O)N2CCc2ccc(OC)cc2)cc1 (configuration not stated)	11%	/	?	-9%	/	1%
CCn1c(COc2cccc(C)c2C)nnc1SCC(=O)N1CCN(c2ccc(OC)cc2)CC1	-18%	11%	i	4%	0.89µM*	-2%
O=C(O)COc1ccccc1/C=N/n1c(C2CCCCC2)n[nH]c1=S	-1%	-31%	i	3%	-8%	-14%
CC(=O)c1ccc(NC(=O)CSc2nc(-c3ccccc3C)nc3c2c(=O)n(C)c(=O)n3C)cc1	0%	/	i	6%	/	28%
O=C(/C=C/c1ccc(Cl)cc1Cl)Nc1cccc(S(=O)(=O)NC2=NCCC2)c1	/	7.1µM*	?	-25%	8.9µM*	?
Cc1nc(NC(=O)c2ccccc2O)sc1C	53%	15%	i	0%	-3%	21%
COc1ccc(NC(=O)COC(=O)C(CC(C)C)N2C(=O)C3CC=CCC3C2=O)cc1Cl (configuration not stated)	-6%	-3%	i	13%	22µM*	6%
O=C(NC(=S)NC1CCCCCCCCCCC1)c1cccnc1	-10%	0%	i	19%	-11%	21%
CC1(C)CC(=O)C(C(C2=C(O)CC(C)(C)CC2=O)c2ccc(Br)s2)C(=O)C1 (configuration not stated)	?	?	?	-3%	10µM*	10µM*
CCn1c(=S)[nH]c2nc3c(cc2c1=O)CCCC3	-4%	1.6µM*	i	0%	?	-8%
Cc1ccccc1C(=O)Nc1cccc(C(=O)N/N=C/c2cc(Cl)cc([N+](=O)[O-])c2O)c1	22µM*	1.1µM*	i	-14%	2.5µM*	-18%
CCOc1ccc(-c2n[nH]c(C)c2Oc2ccccc2OC)c(O)c1	-21%	2.2µM*	i	-46%	2.5µM*	?
COc1ccc(-c2nc3sc(CCNC(=O)c4ccc(Br)o4)c(C)n3n2)cc1	-38%	/	?	-43%	/	?
CC(C)C1NC(=S)N(C2CCCCC2)C1=O (configuration not stated)	-6%	6.3µM*	i	-31%	?	-13%
COC(=O)c1cc2sc(C)cc2n1Cc1cccc(OC)c1	/	/	/	-9%	/	/
